From the supplement of paper PMC10849652
The full data set covers some 7,900 targets. This sample favours those with a hit. About 0.6% of all pairs of compound and target were hits. A number with no mark means an inactive call.

Assays:
Assay in all cases: log2 fold change, soluble protein after heating vs DMSO (PISA); higher = thermal stabilisation; K562 cells, 10 uM, 30 min; active = over 0.2 and 3.5 SD of the protein, either way, in both replicates (recomputed)
[1] = compound: CC[C@@H]1C(=O)N(C)c2cnc(Nc3ccc(C(=O)NC4CCN(C)CC4)cc3OC)nc2N1C1CCCC1
Summary of the method: (§1)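 Aliquots of K562 cells (2×10^6 cells/mL) treated with 10 μM compound for 30 min were heated for 3 min over 48°C-58°C. After pooling and extraction in PBS with 0.5% NP-40 at 4°C, soluble protein from a 21,000xg, 90 min spin was quantified by TMTpro 16plex LC-MS/MS with channel sums equalised. Thermal stability is expressed against control samples, from duplicates, as a log2 fold change.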

[2] = compound: CC[C@@H]1C(=O)N(C)c2cnc(Nc3ccc(C(=O)N[C@H]4CC[C@H](N5CCN(CC6CC6)CC5)CC4)cc3OC)nc2N1C(C)C [volasertib]
Summary of the method: as §1

[3] = compound: CC[C@H](C)N1C=C(C2=C(C=C(C=C21)C3=CN=C(C=C3)N4CCNCC4)C(=O)NCC5=C(C=C(NC5=O)C)C)C
Summary of the method: as §1

[4] = compound: CC[C@H](C)[C@@H](C(=O)N[C@@H]([C@@H](C)O)C(=O)N[C@@H](CC(C)C)C(=O)[C@]1(CO1)C)NC(=O)[C@H]([C@@H](C)CC)N(C)C(=O)C [epoxomicin]
Summary of the method: as §1

[5] = compound: CCn1c(C(=O)N(C2CC2)C2CC2)cc2c3c(ncn3C)c(Nc3cc(C)n(C)n3)nc21
Summary of the method: as §1

[6] = compound: CCn1cc(-c2ccnc3[nH]c(-c4cccc(CN(C)C)c4)cc23)c(-c2ccc(NC(=O)N(C)C)cc2)n1
Summary of the method: as §1

[7] = compound: CN(C)CC(=O)Nc1ccc2[nH]c(=O)c3ccccc3c2c1
Summary of the method: as §1

[8] = compound: CN(CCOC1=CC=C(C=C1)C[C@H]2C(=O)NC(=O)S2)C3=CC=CC=N3 (racemic) [rosiglitazone]
Summary of the method: as §1

[9] = compound: CN1C2=C(C3=C1C(=O)N(N=C3)CC4=CC(=CC=C4)N)SC(=C2)S(=O)C
Summary of the method: as §1

[10] = compound: CN1CCC(CNc2ccc3ncc(-c4cccc(OC(F)(F)F)c4)n3n2)CC1
Summary of the method: as §1

UniProt Q96CS3, sequence (Q96CS3 whole entry, looked up): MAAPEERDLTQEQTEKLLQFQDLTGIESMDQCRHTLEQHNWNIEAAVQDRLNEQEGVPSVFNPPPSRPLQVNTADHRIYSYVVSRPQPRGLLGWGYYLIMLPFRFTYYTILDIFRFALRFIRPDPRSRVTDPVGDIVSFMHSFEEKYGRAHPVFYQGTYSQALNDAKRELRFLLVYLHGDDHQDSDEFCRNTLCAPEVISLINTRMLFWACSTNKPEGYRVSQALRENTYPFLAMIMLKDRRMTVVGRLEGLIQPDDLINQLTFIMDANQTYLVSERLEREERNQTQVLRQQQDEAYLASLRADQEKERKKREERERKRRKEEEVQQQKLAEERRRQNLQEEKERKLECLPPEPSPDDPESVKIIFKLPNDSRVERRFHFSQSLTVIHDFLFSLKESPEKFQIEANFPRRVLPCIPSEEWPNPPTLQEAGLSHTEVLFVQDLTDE
UniProt Q96E09, sequence (Q96E09 whole entry, looked up): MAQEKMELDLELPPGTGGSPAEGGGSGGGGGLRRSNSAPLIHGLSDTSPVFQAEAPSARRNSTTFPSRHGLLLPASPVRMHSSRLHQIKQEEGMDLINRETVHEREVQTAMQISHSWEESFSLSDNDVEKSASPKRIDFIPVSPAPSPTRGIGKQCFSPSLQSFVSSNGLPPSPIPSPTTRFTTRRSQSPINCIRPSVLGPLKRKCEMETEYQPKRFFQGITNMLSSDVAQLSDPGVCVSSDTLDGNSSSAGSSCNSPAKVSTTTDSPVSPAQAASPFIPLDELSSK
UniProt Q9NZN4, sequence (Q9NZN4 whole entry, looked up): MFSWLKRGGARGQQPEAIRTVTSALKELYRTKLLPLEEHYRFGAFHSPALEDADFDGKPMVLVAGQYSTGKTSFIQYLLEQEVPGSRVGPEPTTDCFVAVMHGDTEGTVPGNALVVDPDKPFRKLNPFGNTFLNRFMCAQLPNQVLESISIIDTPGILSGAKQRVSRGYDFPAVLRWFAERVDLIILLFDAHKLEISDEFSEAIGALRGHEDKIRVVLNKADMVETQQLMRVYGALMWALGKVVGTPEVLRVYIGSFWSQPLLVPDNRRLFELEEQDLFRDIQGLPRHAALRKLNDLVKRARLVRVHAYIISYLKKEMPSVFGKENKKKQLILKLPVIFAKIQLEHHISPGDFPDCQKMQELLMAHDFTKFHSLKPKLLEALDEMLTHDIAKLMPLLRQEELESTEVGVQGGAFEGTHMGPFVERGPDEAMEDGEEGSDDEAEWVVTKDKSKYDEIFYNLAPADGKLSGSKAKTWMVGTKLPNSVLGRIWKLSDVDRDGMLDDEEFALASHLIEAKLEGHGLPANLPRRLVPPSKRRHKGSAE
UniProt Q0VG06, sequence (Q0VG06 whole entry, looked up): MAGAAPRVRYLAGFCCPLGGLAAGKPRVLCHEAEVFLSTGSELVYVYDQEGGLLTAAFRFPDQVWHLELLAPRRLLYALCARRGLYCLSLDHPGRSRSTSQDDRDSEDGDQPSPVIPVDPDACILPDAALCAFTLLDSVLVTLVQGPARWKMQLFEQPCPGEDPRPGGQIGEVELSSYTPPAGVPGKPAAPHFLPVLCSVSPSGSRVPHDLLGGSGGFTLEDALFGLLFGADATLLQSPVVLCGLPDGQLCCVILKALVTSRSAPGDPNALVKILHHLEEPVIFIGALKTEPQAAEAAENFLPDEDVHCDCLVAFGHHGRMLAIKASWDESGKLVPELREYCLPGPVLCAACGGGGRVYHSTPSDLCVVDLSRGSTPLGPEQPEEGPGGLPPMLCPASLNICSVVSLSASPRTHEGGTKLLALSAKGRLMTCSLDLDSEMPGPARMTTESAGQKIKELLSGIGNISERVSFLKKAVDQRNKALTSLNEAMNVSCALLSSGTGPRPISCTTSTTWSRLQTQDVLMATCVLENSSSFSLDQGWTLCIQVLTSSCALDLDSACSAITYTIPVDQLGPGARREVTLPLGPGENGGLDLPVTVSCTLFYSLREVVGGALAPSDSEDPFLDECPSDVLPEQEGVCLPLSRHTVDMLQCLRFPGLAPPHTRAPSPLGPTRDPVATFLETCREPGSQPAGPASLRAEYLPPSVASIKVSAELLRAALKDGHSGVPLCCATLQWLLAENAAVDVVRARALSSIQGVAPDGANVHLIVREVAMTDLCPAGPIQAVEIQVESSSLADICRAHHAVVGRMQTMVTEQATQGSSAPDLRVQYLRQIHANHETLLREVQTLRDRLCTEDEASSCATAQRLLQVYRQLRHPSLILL
UniProt Q8IYI6, sequence (Q8IYI6 whole entry, looked up): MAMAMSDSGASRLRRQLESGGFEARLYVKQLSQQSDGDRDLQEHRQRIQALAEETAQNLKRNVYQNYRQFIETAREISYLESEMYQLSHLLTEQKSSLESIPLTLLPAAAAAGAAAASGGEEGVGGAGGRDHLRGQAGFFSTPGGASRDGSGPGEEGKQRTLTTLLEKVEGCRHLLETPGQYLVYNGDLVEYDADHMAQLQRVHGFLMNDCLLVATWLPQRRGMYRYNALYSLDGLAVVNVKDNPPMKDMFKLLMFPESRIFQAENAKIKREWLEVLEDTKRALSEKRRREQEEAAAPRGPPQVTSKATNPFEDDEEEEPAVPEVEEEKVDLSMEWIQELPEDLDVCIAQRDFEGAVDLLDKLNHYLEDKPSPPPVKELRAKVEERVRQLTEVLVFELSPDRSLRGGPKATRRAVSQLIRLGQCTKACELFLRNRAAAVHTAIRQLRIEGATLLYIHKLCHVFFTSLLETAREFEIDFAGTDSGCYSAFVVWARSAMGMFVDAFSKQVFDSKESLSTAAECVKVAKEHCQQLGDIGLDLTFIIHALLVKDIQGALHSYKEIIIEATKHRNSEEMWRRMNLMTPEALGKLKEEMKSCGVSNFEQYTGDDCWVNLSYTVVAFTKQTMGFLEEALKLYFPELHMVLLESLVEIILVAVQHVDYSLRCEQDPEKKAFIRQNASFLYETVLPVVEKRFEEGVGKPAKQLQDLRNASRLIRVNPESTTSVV
UniProt Q96F86, sequence (Q96F86 whole entry, looked up): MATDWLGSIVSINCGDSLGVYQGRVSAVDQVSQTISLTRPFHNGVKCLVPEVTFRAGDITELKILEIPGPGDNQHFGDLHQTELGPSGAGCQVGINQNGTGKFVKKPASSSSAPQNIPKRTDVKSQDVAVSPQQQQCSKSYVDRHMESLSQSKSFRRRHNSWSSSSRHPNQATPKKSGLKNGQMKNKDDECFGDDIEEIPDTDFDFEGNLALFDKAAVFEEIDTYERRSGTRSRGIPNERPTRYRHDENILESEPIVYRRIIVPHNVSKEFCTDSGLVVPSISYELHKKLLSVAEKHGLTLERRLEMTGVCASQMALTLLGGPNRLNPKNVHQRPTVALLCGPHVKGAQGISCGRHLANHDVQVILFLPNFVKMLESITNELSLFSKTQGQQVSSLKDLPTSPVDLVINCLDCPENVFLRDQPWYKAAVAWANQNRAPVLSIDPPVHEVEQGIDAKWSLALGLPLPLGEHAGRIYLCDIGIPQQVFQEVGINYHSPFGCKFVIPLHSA
UniProt P60842, sequence (P60842 whole entry, looked up): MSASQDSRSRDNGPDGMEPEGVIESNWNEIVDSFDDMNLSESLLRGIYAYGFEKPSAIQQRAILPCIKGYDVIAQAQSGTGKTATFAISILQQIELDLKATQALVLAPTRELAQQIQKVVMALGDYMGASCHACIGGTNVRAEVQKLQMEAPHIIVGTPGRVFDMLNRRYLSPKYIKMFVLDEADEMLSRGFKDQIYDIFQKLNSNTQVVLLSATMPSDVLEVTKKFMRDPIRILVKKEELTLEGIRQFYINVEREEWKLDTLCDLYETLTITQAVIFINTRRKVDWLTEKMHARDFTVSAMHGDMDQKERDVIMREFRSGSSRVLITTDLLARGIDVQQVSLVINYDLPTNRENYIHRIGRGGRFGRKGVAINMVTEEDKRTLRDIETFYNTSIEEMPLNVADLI
UniProt Q9H773, sequence (Q9H773 whole entry, looked up): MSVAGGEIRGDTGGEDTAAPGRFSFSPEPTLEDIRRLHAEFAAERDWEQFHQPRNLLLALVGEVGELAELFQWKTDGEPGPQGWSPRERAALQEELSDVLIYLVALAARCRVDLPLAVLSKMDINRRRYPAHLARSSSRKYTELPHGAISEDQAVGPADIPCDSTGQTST
UniProt Q9H467, sequence (Q9H467 whole entry, looked up): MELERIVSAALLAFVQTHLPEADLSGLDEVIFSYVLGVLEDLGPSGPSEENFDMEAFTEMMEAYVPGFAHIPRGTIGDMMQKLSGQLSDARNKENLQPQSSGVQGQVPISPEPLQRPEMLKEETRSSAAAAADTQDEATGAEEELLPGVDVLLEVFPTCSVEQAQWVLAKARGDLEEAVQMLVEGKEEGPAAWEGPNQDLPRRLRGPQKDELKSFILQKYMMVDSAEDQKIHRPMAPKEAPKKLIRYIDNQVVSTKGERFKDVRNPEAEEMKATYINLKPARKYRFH
UniProt P98173, sequence (P98173 whole entry, looked up): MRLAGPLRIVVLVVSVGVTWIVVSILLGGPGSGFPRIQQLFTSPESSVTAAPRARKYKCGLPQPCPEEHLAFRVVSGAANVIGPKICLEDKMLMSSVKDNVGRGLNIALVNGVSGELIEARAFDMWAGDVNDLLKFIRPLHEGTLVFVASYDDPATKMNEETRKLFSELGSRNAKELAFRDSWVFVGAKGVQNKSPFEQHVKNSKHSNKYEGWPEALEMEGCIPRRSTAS
UniProt Q9HBU6, sequence (Q9HBU6 whole entry, looked up): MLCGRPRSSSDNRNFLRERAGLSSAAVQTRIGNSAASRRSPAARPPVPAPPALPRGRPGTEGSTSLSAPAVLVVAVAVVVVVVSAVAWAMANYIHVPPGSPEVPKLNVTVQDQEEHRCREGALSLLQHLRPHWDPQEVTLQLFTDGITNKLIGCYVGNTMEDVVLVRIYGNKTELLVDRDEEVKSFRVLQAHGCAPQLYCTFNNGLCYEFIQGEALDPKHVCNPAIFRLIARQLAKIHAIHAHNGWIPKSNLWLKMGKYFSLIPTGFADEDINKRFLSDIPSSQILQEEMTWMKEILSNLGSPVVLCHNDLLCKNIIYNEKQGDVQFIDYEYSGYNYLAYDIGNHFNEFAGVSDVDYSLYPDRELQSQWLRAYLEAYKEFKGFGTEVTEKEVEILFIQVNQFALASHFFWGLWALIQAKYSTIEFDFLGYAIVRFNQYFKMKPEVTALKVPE

| Target | log2 fold change [1] | log2 fold change [2] | log2 fold change [3] | log2 fold change [4] | log2 fold change [5] | log2 fold change [6] | log2 fold change [7] | log2 fold change [8] | log2 fold change [9] | log2 fold change [10] |
| --- | --- | --- | --- | --- | --- | --- | --- | --- | --- | --- |
| DDB1 (UniProt Q16531) | 0.045 | 0.036 | -0.032 | -0.024 | 0.021 | 0.009 | -0.005 | -0.01 | -0.028 | 0 |
| EIF4A1 (UniProt P60842) | -0.106 | -0.273 (active) | 0.079 | 0.001 | 0.001 | -0.052 | 0.047 | 0.06 | -0.046 | -0.126 |
| E2F4 (UniProt Q16254) | -0.057 | -0.139 | 0.036 | -0.008 | -0.017 | -0.025 | -0.024 | 0.056 | 0.009 | -0.245 (active) |
| DAB2 (UniProt P98082) | -0.204 | -0.289 (active) | 0.042 | -0.004 | -0.014 | 0.022 | 0.132 | 0.032 | 0.032 | -0.111 |
| DCTPP1 (UniProt Q9H773) | 0.007 | -0.016 | -0.059 | 0.062 | -0.012 | -0.032 | -0.012 | 0.012 | -0.048 | 0.201 |
| ERCC6 (UniProt Q03468) | 0.072 | -0.135 | -0.06 | 0.015 | 0.074 | -0.091 | 0.004 | -0.221 | -0.009 | 0.08 |
| EXOC8 (UniProt Q8IYI6) | -0.212 | -0.367 (active) | 0.045 | -0.004 | -0.088 | 0.003 | 0.073 | 0.05 | 0.009 | -0.295 (active) |
| ESYT1 isoform 2 (UniProt Q9BSJ8) | 0.007 | -0.37 | 0.099 | 0.026 | -0.09 | 0 | 0.033 | 0.045 | 0.063 | 0.115 |
| DNM2 (UniProt P50570) | -0.013 | -0.015 | 0.043 | 0.029 | -0.002 | -0.091 | 0.037 | 0.05 | -0.044 | -0.349 (active) |
| DUS3L (UniProt Q96G46) | -0.162 | -0.331 (active) | 0.017 | 0.087 | 0.004 | 0.02 | 0.028 | 0.007 | 0.021 | -0.04 |
| FAAP100 (UniProt Q0VG06) | -0.01 | 0.149 | -0.02 | 0.139 | -0.05 | -0.093 | 0.061 | 0.006 | -0.02 | 0.124 |
| EDC3 (UniProt Q96F86) | -0.006 | -0.192 | 0.057 | 0.003 | -0.03 | -0.031 | 0.058 | 0.067 | 0.094 | -0.251 |
| EEF1D isoform 2 (UniProt P29692) | -0.089 | -0.336 (active) | -0.001 | 0.008 | -0.031 | 0.05 | -0.022 | 0.019 | 0.015 | -0.039 |
| EXOC5 (UniProt O00471) | -0.236 | -0.596 (active) | 0.093 | 0.041 | -0.046 | 0.022 | 0.066 | 0.044 | 0.054 | -0.215 |
| FAM122A (UniProt Q96E09) | -0.042 | -0.054 | 0.006 | -0.141 | -0.029 | -0.426 (active) | -0.043 | 0.064 | -0.081 | -0.699 (active) |
| FAM50A (UniProt Q14320) | -0.158 | -0.258 (active) | 0.06 | 0.058 | -0.022 | 0.053 | 0.029 | 0.001 | -0.07 | -0.052 |
| ETNK1 (UniProt Q9HBU6) | 0.021 | -0.24 | 0.021 | 0.157 | -0.03 | 0.059 | 0.121 | 0 | -0.14 | 0.041 |
| DBT (UniProt P11182) | 0.068 | 0.009 | -0.01 | -0.022 | -0.018 | -0.001 | -0.14 | -0.025 | 0.015 | 0.045 |
| ERCC2 (UniProt P18074) | -0.015 | -0.258 | 0.043 | 0.326 (active) | 0.003 | -0.076 | -0.019 | 0.007 | 0.013 | -0.153 |
| FADS1, A0A0A0MR51 | 0.022 | -0.148 | 0.036 | 0.024 | 0.002 | -0.002 | -0.007 | 0.017 | -0.119 | -0.041 |
| FAF2 (UniProt Q96CS3) | -0.095 | -0.322 (active) | 0.002 | -0.046 | 0.006 | 0.018 | 0.037 | 0.029 | 0.016 | -0.069 |
| FAM3A (UniProt P98173) | 0.024 | -0.11 | -0.02 | 0.029 | 0.085 | 0.066 | 0.019 | 0.101 | -0.023 | -0.128 |
| CTSL (UniProt P07711) | -0.124 | -0.247 | -0.045 | 0.017 | 0.014 | 0.196 | -0.074 | -0.037 | 0.019 | -0.306 |
| CYFIP1 (UniProt Q7L576) | -0.011 | -0.233 (active) | 0.046 | 0.02 | -0.008 | 0.011 | 0.024 | 0.045 | 0.001 | -0.034 |
| EHD2 (UniProt Q9NZN4) | -0.073 | -0.243 (active) | 0.027 | 0.023 | -0.029 | -0.085 | 0.007 | 0.039 | -0.045 | -0.002 |
| DDX4 (UniProt Q9NQI0) | 0.139 | -0.006 | 0.067 | -0.113 | -0.223 | 0.047 | -0.414 | 0.097 | 0.025 | -0.844 |
| FAM117A (UniProt Q9C073) | 0.001 | 0.129 | 0.071 | 0.091 | 0.006 | -0.025 | 0.028 | 0.015 | -0.008 | -0.182 |
| CUEDC2 (UniProt Q9H467) | -0.044 | -0.133 | 0.033 | 0.118 | -0.01 | -0.001 | -0.01 | 0.105 | -0.038 | -0.067 |
| DNTTIP2 (UniProt Q5QJE6) | 0.047 | -0.002 | 0.031 | -0.144 | 0.015 | 0.09 | -0.028 | -0.088 | 0.226 | -0.028 |
| ECPAS (UniProt Q5VYK3) | -0.188 | -0.602 (active) | 0.093 | 0.614 (active) | -0.097 | -0.029 | 0.079 | 0.041 | 0.026 | -0.143 |
